Among the test systems are T-47D breast; MDA-MB-435 melanoma; SW-620 colon; MCF7 breast; HCT-116 colon; HCC-2998 colon; KM12 colon.
Experiment in all cases: NCI-60 one-dose screen, 48 h (100 = growth as untreated, 0 = no growth, -100 = all killed)
Common to all, as to details: 10 µM unless noted

Compounds without any hit were thinned out: in the full panel of roughly 83,000, 20% have a hit.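 A percent growth of 40 corresponds to 60% growth inhibition; 0 means no net growth; -100 means all cells died. Active threshold: below 10.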 Unmarked numbers belong to inactive results. Calls of active or inactive are those of the source.

We go through 28 compounds from PubChem BioAssay (NCI).

Turning to `COc1cc(CN(c2ccc(Cl)cc2)C2OC(=O)c3ccccc32)cc(OC)c1OC` (stereo unspecified), the growth is 42.3% in the assay on T-47D breast; -45% (active) with MDA-MB-435 melanoma; 30.8% in the assay with SW-620 colon; 31.3% with MCF7 breast; 28% with HCT-116 colon; 73.8% in the assay with HCC-2998 colon. Moreover, in the assay on KM12 colon, the growth is 31.8%.

Regarding `COc1ccc(C(=O)NC(=O)Nc2ccc3c(c2)NC(=O)/C3=C\c2[nH]c(C)c(C(=O)O)c2C)cc1`, the growth is 45.3% in the assay with T-47D breast; 85.2% in the assay with MDA-MB-435 melanoma; 52.6% in the assay on SW-620 colon; 75% in the assay with MCF7 breast; 48.1% in the assay on HCT-116 colon; 97.7% in the assay on HCC-2998 colon. The growth with KM12 colon is 17.8%.

Regarding `COc1cc([C@@H]2c3cc4c(cc3C(OC3O[C@@H]5COC(C)O[C@H]5[C@H](O)[C@H]3O)C3COC(=O)[C@@H]32)OCO4)cc(OC)c1O` (stereo partly specified), the growth in the assay on T-47D breast was 23.9%; in the assay with MDA-MB-435 melanoma, 50%; in the assay with SW-620 colon, 35.6%; in the assay on MCF7 breast, 22.4%; with HCT-116 colon it was 41.7%; with HCC-2998 colon it was 38.7%. In the assay on KM12 colon, the growth was 42.1%.

For the compound `O=C(C[n+]1cccc(Br)c1)c1ccc2c(c1)CCCC2`, the growth with T-47D breast is 91.6%; in the assay on MDA-MB-435 melanoma it was 100%; in the assay with SW-620 colon, 103%; in the assay with MCF7 breast, 90.4%; in the assay on HCT-116 colon, 88.2%; in the assay with HCC-2998 colon, 103%. Further, the growth in the assay on KM12 colon is 108%.

For the compound `Cc1cc2nc(-c3c(N)ncc(C#N)c3-c3ccc(Cl)cc3)[nH]c2cc1C`, the growth was 68.8% with T-47D breast; 58% with MDA-MB-435 melanoma; 76.6% in the assay with SW-620 colon; 58.5% with MCF7 breast; 34.8% in the assay on HCT-116 colon; 65.4% with HCC-2998 colon. For the same compound, the growth in the assay with KM12 colon is 52.9%.

In the case of `Nc1ncnc2c1c(-c1ccc(Oc3ccccc3)cc1)nn2C[C@@H]1SSC[C@H]1O`, the growth was 3.82% (active) with T-47D breast; 8.48% (active) with MDA-MB-435 melanoma; 90.4% in the assay on SW-620 colon; 11.4% in the assay with MCF7 breast; 46.4% in the assay with HCT-116 colon; 88.4% with HCC-2998 colon. In the assay on KM12 colon, the growth was 34.8%.

Turning to `COc1ccc(-c2nnc(NC(=O)CN3CCN(c4cc5c(cc4F)c(=O)c(C(=O)O)cn5C4CC4)CC3)s2)cc1OC`, the growth was 101% in the assay on T-47D breast; 103% in the assay with MDA-MB-435 melanoma; 105% in the assay on SW-620 colon; 106% in the assay with MCF7 breast; 103% with HCT-116 colon; 99.6% in the assay on HCC-2998 colon. Besides, the growth in the assay on KM12 colon was 98.2%.

For the compound `Oc1ccc(O)c(-[n+]2ccccc2)c1`, the growth with T-47D breast is 110%; in the assay with MDA-MB-435 melanoma, 109%; in the assay with SW-620 colon, 96.9%; in the assay on MCF7 breast, 102%; in the assay with HCT-116 colon it was 93.3%; in the assay with HCC-2998 colon it was 102%. Also, the growth in the assay with KM12 colon is 107%.

With `CCOC(=O)C1CSC(C)(C(=O)OCC)N1` (stereo unspecified), the growth in the assay on T-47D breast is 99.8%; in the assay with MDA-MB-435 melanoma, 103%; with SW-620 colon, 104%; in the assay with MCF7 breast, 93.4%; with HCT-116 colon it was 96.6%; in the assay with HCC-2998 colon, 101%. Also, the growth with KM12 colon is 107%.

Turning to `O=C(Nc1ccc(-n2cc(-c3ccncc3)c(-c3ccc(O)c(Cl)c3)n2)cc1)Nc1cc(C(F)(F)F)cc(C(F)(F)F)c1`, the growth was 33.2% in the assay with T-47D breast; 54.6% with MDA-MB-435 melanoma; 73.9% in the assay on SW-620 colon; 55.7% in the assay with MCF7 breast; 53.3% in the assay with HCT-116 colon; 79% in the assay on HCC-2998 colon. Moreover, the growth with KM12 colon was 48.7%.

On to `CSc1nc(N)nc2c1ncn2C`, for which the growth in the assay on T-47D breast is 90.3%; in the assay on MDA-MB-435 melanoma it was 102%; in the assay with SW-620 colon it was 101%; in the assay on MCF7 breast, 96.7%; in the assay on HCT-116 colon, 92.1%; with HCC-2998 colon it was 99.8%. In the assay with KM12 colon, the growth was 95.6%.

On to `Cc1ccn2cc(Cc3cc(=O)oc4c3ccc3ccccc34)c(=O)nc2c1`, for which the growth in the assay with T-47D breast was 85.8%; in the assay with MDA-MB-435 melanoma it was 104%; with SW-620 colon, 103%; in the assay with MCF7 breast, 93.8%; in the assay with HCT-116 colon it was 101%; with HCC-2998 colon, 100%. The growth in the assay with KM12 colon is 101%.

For the compound `CCOC(=O)n1cnc2c(Cl)ncnc21`, the growth is 100% in the assay on T-47D breast; 111% in the assay on MDA-MB-435 melanoma; 108% with SW-620 colon; 95.2% in the assay on MCF7 breast; 101% with HCT-116 colon; 2.2% (active) in the assay with HCC-2998 colon. For the same compound, in the assay with KM12 colon, the growth is 107%.

On to `CC(=O)n1cc(/C=C2\N=C(c3ccc(Cl)cc3)N(c3ccc(S(=O)(=O)Nc4nccs4)cc3)C2=O)c2ccccc21`, for which the growth with T-47D breast is 55.3%; in the assay on MDA-MB-435 melanoma it was 77%; with SW-620 colon, 96.2%; in the assay on MCF7 breast it was 49.8%; with HCT-116 colon, 92.6%; in the assay with HCC-2998 colon, 107%. Besides, in the assay on KM12 colon, the growth was 69.9%.

As to `c1nc(SC2=NCCN2)c2[nH]cnc2n1`, the growth was 21.8% in the assay on T-47D breast; 24% in the assay on MDA-MB-435 melanoma; 58.5% with SW-620 colon; 14% with MCF7 breast; 37% in the assay with HCT-116 colon; 32.8% in the assay with HCC-2998 colon. Besides, the growth in the assay with KM12 colon was 47.2%.

Consider `COc1ccc2c(-c3ccc(F)cc3)c(C#N)c(=NC(C)=O)oc2c1`, for which the growth is 55.8% in the assay on T-47D breast; -3.09% (active) with MDA-MB-435 melanoma; 23% with SW-620 colon; 21.4% with MCF7 breast; 25% in the assay on HCT-116 colon; 60.3% in the assay with HCC-2998 colon. Moreover, in the assay with KM12 colon, the growth was 30.3%.

On to `COc1ccc2c(c1)OC(N(C(C)=O)C(C)=O)=C(C#N)C2c1ccc(F)cc1` (stereo unspecified), for which the growth in the assay on T-47D breast is 42%; with MDA-MB-435 melanoma it was -29.2% (active); with SW-620 colon it was 20.9%; in the assay with MCF7 breast, 17.8%; in the assay with HCT-116 colon, 25.5%; in the assay with HCC-2998 colon, 59.2%. Further, the growth with KM12 colon was 25.6%.

Regarding `CCC1(C(N)=O)CC2C=CC1CC2` (stereo unspecified), the growth in the assay with T-47D breast was 101%; in the assay with MDA-MB-435 melanoma, 121%; with SW-620 colon, 108%; in the assay on MCF7 breast it was 98%; in the assay with HCT-116 colon, 107%; with HCC-2998 colon it was -100% (active). Besides, the growth with KM12 colon was 117%.

With `CN(C)c1ccc(/C=N/n2c(-c3cc(F)c(Cl)cc3Cl)nn(CN3CCOCC3)c2=S)cc1`, the growth was 94.1% in the assay with T-47D breast; 80.7% with MDA-MB-435 melanoma; 109% in the assay on SW-620 colon; 118% with MCF7 breast; 92.6% in the assay with HCT-116 colon; 111% in the assay on HCC-2998 colon. The growth in the assay with KM12 colon was 102%.

For the compound `CCn1cc(/C=C2\Oc3cc(OCC#N)ccc3C2=O)c2cc(OC)ccc21`, the growth with T-47D breast was 48.4%; in the assay with MDA-MB-435 melanoma, -20.7% (active); in the assay with SW-620 colon, 28%; with MCF7 breast it was 20.6%; in the assay with HCT-116 colon it was 12.4%; in the assay with HCC-2998 colon, 55.6%. Moreover, the growth with KM12 colon is 23.6%.

With `O=[N+]([O-])c1cccc2cc(S(=O)(=O)O)ccc12`, the growth was 98.9% with T-47D breast; 110% with MDA-MB-435 melanoma; 99.9% in the assay on SW-620 colon; 97.2% with MCF7 breast; 97.6% with HCT-116 colon; 100% in the assay with HCC-2998 colon. Further, the growth in the assay on KM12 colon was 108%.

`CCNc1cc(S(=O)(=O)O)ccc1C`: the growth in the assay with T-47D breast is 90%; with MDA-MB-435 melanoma, 107%; in the assay with SW-620 colon it was 104%; in the assay with MCF7 breast, 98.6%; in the assay with HCT-116 colon, 98.3%; in the assay on HCC-2998 colon it was 103%. Besides, the growth in the assay with KM12 colon is 107%.

Regarding `O=C(C[n+]1ccccc1Cl)c1ccc2c(c1)CCCC2`, the growth in the assay on T-47D breast is 79.6%; with MDA-MB-435 melanoma, 92.1%; in the assay on SW-620 colon, 82.8%; with MCF7 breast it was 95.8%; with HCT-116 colon, 80.3%; in the assay with HCC-2998 colon it was 103%. For the same compound, in the assay on KM12 colon, the growth was 82.2%.

Consider `COc1ccc(-c2nnc(SCC(=O)Nc3ccc(C(=O)/C=C/c4ccc(OC)c(OC)c4)cc3)o2)cc1`, for which the growth in the assay on T-47D breast was 75%; in the assay with MDA-MB-435 melanoma, 94.2%; with SW-620 colon it was 92.7%; in the assay with MCF7 breast, 51.6%; in the assay with HCT-116 colon it was 77.8%; in the assay with HCC-2998 colon it was 102%. For the same compound, the growth in the assay on KM12 colon is 84.5%.

For `Nn1c(SCC(=O)Nc2cc(Cl)c(Cl)cc2Cl)nnc1-c1cc(F)c(Cl)cc1Cl`, the growth was 97.5% with T-47D breast; 91.2% with MDA-MB-435 melanoma; 106% in the assay on SW-620 colon; 78.8% with MCF7 breast; 91.2% in the assay with HCT-116 colon; 139% with HCC-2998 colon. Further, in the assay on KM12 colon, the growth is 110%.

For the compound `O=S(c1ccccc1)c1ccc2nnnn2n1` (stereo unspecified), the growth was 91.7% in the assay with T-47D breast; 108% in the assay on MDA-MB-435 melanoma; 59.9% in the assay with SW-620 colon; 86.3% with MCF7 breast; 60.7% with HCT-116 colon; 113% in the assay with HCC-2998 colon. Besides, in the assay on KM12 colon, the growth was 98.2%.

`NN=C(c1ccc(Cl)cc1)c1ccc(Cl)cc1`: the growth is 108% in the assay on T-47D breast; 97.1% in the assay on MDA-MB-435 melanoma; 101% in the assay with SW-620 colon; 99.6% with MCF7 breast; 98.4% in the assay on HCT-116 colon; 96% in the assay on HCC-2998 colon. The growth with KM12 colon was 92.9%.

With `N#Cc1c(N)nc2c(c1N)C(c1ccc(Cl)cc1)C1=C(CCCC1=O)N2c1sc2c(c1C#N)CCCC2` (stereo unspecified), the growth is 96.8% in the assay with T-47D breast; 112% with MDA-MB-435 melanoma; 107% with SW-620 colon; 99.7% in the assay with MCF7 breast; 70.8% with HCT-116 colon; 90.3% with HCC-2998 colon. Further, the growth with KM12 colon is 89.7%.
